Source: PubChem BioAssay
B2AR arrestin: recruits beta-arrestin to the human beta2-adrenergic receptor. P07550. Potency, µM (doses to about 46.1 µM), actives largely listed as activators. 0.02% of 330,000 active. beta-arrestin recruitment to beta2AR, cell-based reporter; further: nearly all actives have a fitted effect of over 65% in size
Target sequence (P07550 whole entry, looked up): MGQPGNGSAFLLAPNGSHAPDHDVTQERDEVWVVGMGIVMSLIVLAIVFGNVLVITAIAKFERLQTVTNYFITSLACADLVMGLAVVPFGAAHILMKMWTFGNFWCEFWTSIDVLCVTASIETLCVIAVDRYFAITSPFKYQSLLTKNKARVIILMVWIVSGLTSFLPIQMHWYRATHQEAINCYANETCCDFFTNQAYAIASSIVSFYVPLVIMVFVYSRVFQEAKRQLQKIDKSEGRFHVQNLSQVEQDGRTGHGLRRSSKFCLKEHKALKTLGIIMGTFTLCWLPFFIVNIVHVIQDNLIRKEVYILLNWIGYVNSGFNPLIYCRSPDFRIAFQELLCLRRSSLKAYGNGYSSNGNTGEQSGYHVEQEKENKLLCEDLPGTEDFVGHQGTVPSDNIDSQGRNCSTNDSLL
p53 reactivator: restores transcriptional activity of mutant p53; H1299 p53-A138V BP100-luciferase reporter, luminescence, 24 h; Potency, µM (doses to about 92.2 µM), most hits filed as activators; 0.063% of 320,000 active; further: nearly all actives have a fitted effect of over 45% in size
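H1299 (p53-null), stable ts p53-A138V + BP100-Luc; 1000 cells/well, Opti-MEM/10% FBS; cpd 4 pt, 1:5; 24 h, 37 deg C, 5% CO2; detection reagent 10 min RT; luminescence.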
uPA surface inh: inhibitors of cell surface uPA generation. cell surface uPA generation assay, qHTS. Potency, µM (highest dose often 38.3 µM), usual class: inhibitors. 0.31% of 330,000 active; active means well fitted inhibition curve with a large enough effect; inconclusive means small, poorly fitted or top-dose-only effect; inactive means no such curve, though single readings can be large or run the other way; tested in mouse RAW 264.7 cells; further: nearly all actives have a fitted effect of over 55% in size
Giardia killer: Giardia lamblia killing. Giardia lamblia trophozoite viability. activity change, % at 7.66 µM, hits read low. 0.15% of 340,000 active. AID 540267; in the data active means activity change below about -80%; inconclusive means between about -30% and that limit;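 further: parasites exposed to compound for two days anaerobically before the ATP read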
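Giardia trophozoites, 100 cells per well, were exposed to compounds for 48 hrs at 37 deg C under anaerobic conditions; viability was then read as ATP content by bioluminescence after 15-30 min at room temperature.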
ClpP mod: qHTS Assay for Activators of ClpP; Potency, µM (highest dose often 57.5 µM); 1.9% of 340,000 active; purified B. subtilis ClpP, FRET peptide cleavage, 20 min; AID 651965, 2013; ATP-dependent Clp protease proteolytic subunit (Bacillus subtilis (strain 168)), P80244; active means well fitted falling curve with a large enough effect; inconclusive means small, poorly fitted or top-dose-only effect; inactive means no such curve, though single readings can be large or run the other way; further: the source files actives as falling curves though it sought activators and does not explain the sign; nearly all actives have a fitted effect of over 65% in size
Target sequence (P80244 whole entry, looked up): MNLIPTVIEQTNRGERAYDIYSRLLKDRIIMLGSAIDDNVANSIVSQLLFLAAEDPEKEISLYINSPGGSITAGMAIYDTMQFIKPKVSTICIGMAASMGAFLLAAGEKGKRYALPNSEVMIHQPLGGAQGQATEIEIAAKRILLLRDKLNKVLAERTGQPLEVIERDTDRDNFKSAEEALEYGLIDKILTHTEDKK
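FRET quenching reversal measured ClpP activation: 10 microg/mL B. subtilis ClpP at pH 8 with the FRET-FV decapeptide, read at 430 nm after 320 nm excitation. The 20-min minus 0-min signal was scaled between DMSO/no-enzyme wells and ADEP (5.8 microM final).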
Mito fusion yeast: mitochondrial division inhibition or fusion activation. Potency, µM (top dose mostly 46.1 µM), actives largely listed as activators. S. cerevisiae fusion-defective mutant growth rescue, CellTiterGlo 48 h. 0.23% of 320,000 active; further: nearly all actives have a fitted effect of over 45% in size
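Read-out: ATP-based luminescence (CellTiterGlo, 10 min ambient) reporting growth of fusion-defective ts yeast after 48 hours at 37C on glycerol/ethanol YPEG medium in the presence of compound.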
Numbers stand for hits; . = inactive; ? = inconclusive; / = no result given; ! = a repeat was not active. A selection: hits, their analogues and other compounds. The true share with any hit is near 2.1%. Unless noted, the call rests on the fitted dose curve; in most records, active means well fitted curve in the direction sought with a large enough effect; inconclusive means small, poorly fitted or top-dose-only effect, or another doubt; inactive means no such curve, though single readings can be large; an effect the other way counts as inactive or inconclusive.

SMILES | B2AR arrestin | p53 reactivator | uPA surface inh | Giardia killer | ClpP mod | Mito fusion yeast
O=C(CCSc1nnc2ccccn12)Nc1ccc(F)cc1 | . | . | . | . | 28µM | .
CCOc1cc2c(C#N)c(N(CC)CC)nc(N)c2c(N)n1 | / | / | . | . | . | /
CC1(C(=O)NS(=O)(=O)C2CC2)CCCN(C(=O)c2c(F)cccc2F)C1 (centres undefined) | / | / | / | / | . | /
C=C(C)c1cccc(C(C)(C)NC(=O)N2CCN(c3ccc(OC)cc3)CC2)c1 | . | . | . | . | 31.6µM | .
COc1ccc(-c2nc(CC(=O)O)cs2)cc1OC | . | . | / | / | / | .
C=CCn1c(SCC(=O)N2CCc3ccccc3C2)nc2sc(C)c(C)c2c1=O | . | . | ? | . | . | 13µM
O=C(Nc1nnc(-c2ccco2)s1)C1CCN(S(=O)(=O)c2ccc(Cl)cc2)CC1 | . | . | . | . | ? | .
CN(C(=O)OC(C)(C)C)c1ccc(-c2nc3ccccc3s2)cc1 | / | / | 2µM | ? | / | /
COc1cc(/C=N/NC(=O)c2nonc2C)ccc1O | . | . | . | . | / | .
CCCCNC(=O)OCC(CC)NC(=O)OC(C)C (centres undefined) | . | . | . | . | 28.2µM | .
COc1ccc(-c2cc3ccccc3n2CC(O)CN2CCC(C)CC2)cc1 (centres undefined) | . | . | . | . | . | .
Cc1cc(C)nc(SCC(=O)N2CCc3ccccc32)n1 | / | / | . | . | . | /
Cc1ccc2nc(Nc3ccc(Br)cc3)nc(-c3ccccc3)c2c1 | / | / | / | / | . | /
COc1ccc(OC)c(NC(=O)CSc2cn(CC(=O)N3CCCCCC3)c3ccccc23)c1 | / | / | / | / | . | /
COC(=O)C1=C(C(=O)OC)N2C=CC=CC2(C)C(C(=O)OC)=C1C(=O)OC (centres undefined) | . | . | . | . | 2.82µM | .
OCCC1CN(Cc2nc(-c3ccccc3)cs2)CCN1Cc1ccc(F)cc1 (centres undefined) | . | . | . | . | . | 11µM
COC(=O)c1sc2c(c1C)c(=O)n(-c1ccccc1)c(=O)n2CC(=O)Nc1cccc(C)c1 | / | / | / | / | . | /
CCOC(=O)c1nn(-c2ccc(Cl)cc2)c2nc(-c3ccc(C)cc3)c(C#N)c(=O)n12 | . | . | . | . | 25.1µM | .
Cc1cccc(S(=O)(=O)c2c(N)n(Cc3ccco3)c3nc4ccccc4nc23)c1 | . | . | . | . | 6.31µM | .
CCCN(CCC)CCCNC(=O)c1cc2c(=O)[nH]c3ccccc3c2n1C | . | . | . | . | . | .
COc1cc(-c2nnc(SCCOc3cc(C)cc(C)c3)o2)cc(OC)c1OC | / | / | / | / | . | /
CCS(=O)(=O)N1CCN(c2ccc([N+](=O)[O-])c(NC(C)c3ccccc3)c2)CC1 (centres undefined) | . | . | . | . | . | .
COc1ccc(CNC(=O)CSCc2ccc(C)cc2)c(OC)c1 | / | / | / | / | . | /
Cc1ccc(C)c(NC(=S)NC(NC(=O)Cc2ccccc2)C(Cl)(Cl)Cl)c1 (centres undefined) | . | . | . | . | . | .
S=C(NCCN1CCOCC1)Nc1ccc(-c2nc3ccccc3[nH]2)cc1 | . | . | 10µM | . | . | .
SMILES | B2AR arrestin | p53 reactivator | uPA surface inh | Giardia killer | ClpP mod | Mito fusion yeast
CCN(CC)CCCNC(=O)c1cn(CC(C)C)c(=O)c2c1c1ccccc1n2C | . | . | . | . | 15.8µM | .
CCOc1ccccc1NC(=O)Cn1c(C)cc(COC)c(C#N)c1=O | . | . | . | . | . | .
CCCS(=O)(=O)c1c(S(=O)(=O)CCC)c2c(C)cccn2c1C(=O)N/N=C/c1cc(O)cc(O)c1 | . | ? | 11µM | . | . | .
Cc1nn(-c2ccccc2)c2sc(C(=O)OCn3nnc4ccccc4c3=O)cc12 | . | . | . | . | 10µM | .
Cc1nnc(NC(=O)CSCc2ccccc2)s1 | . | . | . | . | . | .
CCCCOC(=O)c1ccc(OC(=O)c2sc3ncn(Cc4ccccc4Cl)c(=O)c3c2C)cc1 | / | / | / | / | . | /
COC(=O)CN1C(=O)[C@@H]2[C@H](C1=O)[C@@H]1CC(C(=O)OC)=C[C@@H](C(=O)OC)C3C1=C(C(=O)C31CCCCC1)[C@@H]2C (some centres undefined) | / | / | / | . | / | /
Cc1ccc(CSc2nc3c(c(=O)[nH]2)C(c2ccncc2)C2=C(CCCC2=O)N3)cc1 (centres undefined) | . | . | . | . | 14µM | .
CCC(C)NC(=O)c1c(N)n(/N=C/c2cccnc2)c2nc3ccccc3nc12 (centres undefined) | . | . | . | . | 25µM | .
O=C(CSc1nc2c([nH]c3ccccc32)c(=O)n1-c1ccc(F)cc1)N1CCc2ccccc21 | / | / | / | / | . | /
CCNC(=O)CC1C(=O)N(c2cccc(OC)c2)C(=O)N1Cc1ccc(OC)c(OC)c1 (centres undefined) | / | / | / | / | . | /
Cc1ccccc1CSc1nc2n(n1)C(c1cccs1)C1=C(CCCC1=O)N2 (centres undefined) | . | . | . | . | 22µM | .
COCc1cc(=O)[nH]c2cc(NC(=O)C3CC3)c(C)cc12 | . | . | . | . | 20µM | .
c1ccc2c(N3CCCCC3)nc(N3CCCC3)nc2c1 | . | . | . | . | ? | .
Clc1ccccc1CSc1nc2ccncc2[nH]1 | . | ? | 4µM | ? | . | .
CCCCn1cnc2c(SCCc3ccccc3)nc(N)nc21 | / | / | . | . | 28.2µM | /
O=[N+]([O-])/C=C\c1ccc(N2CCOCC2)cc1 | / | / | 8.9µM | . | . | /
CCOC(=O)C1CCCN(C(=O)Cn2nc(C)n3c(cc4c(OC)cccc43)c2=O)C1 (centres undefined) | . | . | . | . | . | .
Cc1nn(C(=O)c2ccc(Cl)cc2)c(C)c1S(=O)(=O)N1CCOCC1 | / | / | / | / | . | /
O=C(Nc1ccc(Cl)cc1)c1ccc(OCC2CCCO2)cc1 (centres undefined) | . | . | / | . | 14µM | .
OC[C@@H]1CN(Cc2cccnc2)C[C@H](n2cnc3c(N4CCN(c5ccccc5)CC4)ncnc32)O1 | / | / | / | / | . | /
COc1ccc(NC(=O)CN(Cc2ccccc2)S(=O)(=O)c2ccc(C)cc2)cc1Cl | / | / | / | / | . | /
O=C(Nc1ccc2oc(-c3ccccc3F)nc2c1)c1ccccc1Cl | / | / | / | / | . | /
Cc1ccc2nc(-c3ccc(NC(=O)C(C)N4C(=O)c5ccccc5C4=O)cc3)sc2c1 (centres undefined) | . | ? | . | . | 25µM | .
COc1ccccc1-c1cc2ccccc2[nH]1 | . | ? | . | . | 39.8µM | .
COCc1nnc(NC(=O)c2ccc(S(=O)(=O)N3CCCc4ccccc43)cc2)o1 | . | . | . | . | / | .
CC(=O)O/N=C(/C)c1ncc(C(F)(F)F)cc1N1CCOCC1 | . | . | . | . | 14.1µM | .
Cc1cc(OCC(=O)NNC(=O)c2ccncc2)cc(C)c1Cl | . | . | . | . | . | .
O=C(OCCn1cncn1)c1cc2ccccc2oc1=O | . | . | . | . | 28µM | .
